Sampled rows, rich in hits. Any-hit rate of the full collection: about 1.4%.
AID504770: growth inhibitors of E. coli YBA685 in a screen for V. cholerae RctB (chromosome II replication) inhibitors. AID 504770. z-score (test concentration not listed). 130,000 tested, 0.27% active. E. coli YBA685 rctB-dependent plasmid, OD600 growth, 3 h; active compounds read low; in the data active = z-score below about -2, passing the limit was not always enough
PV pol inh: poliovirus RNA polymerase inhibition. P03300. poliovirus polymerase elongation, fluorescence polarization; active compounds read low. % elongation, % (compound at 16.7 µg/mL). 150,000 tested, 0.66% active. AID 588519; in the data active = % elongation below about 90%
Mtb MenB inh: inhibitors of Mycobacterium tuberculosis MenB enzyme. P9WNP5. MenB enzyme assay, absorbance read-out. AID 540299. inhibition, % (concentration not given with the values). 100,000 tested, 0.43% active; in the data active = inhibition above about 21%, passing the limit was not always enough
Target sequence (P9WNP5 whole entry, looked up): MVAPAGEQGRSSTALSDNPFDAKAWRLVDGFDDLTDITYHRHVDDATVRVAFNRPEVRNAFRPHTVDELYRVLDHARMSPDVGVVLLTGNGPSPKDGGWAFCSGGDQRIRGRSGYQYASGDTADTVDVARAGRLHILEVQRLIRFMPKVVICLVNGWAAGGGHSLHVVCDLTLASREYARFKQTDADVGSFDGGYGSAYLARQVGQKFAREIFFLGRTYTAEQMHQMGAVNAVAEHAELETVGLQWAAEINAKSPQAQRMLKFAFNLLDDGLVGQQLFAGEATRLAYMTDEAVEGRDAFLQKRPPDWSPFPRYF
Mtb MbtI inh: MbtI salicylate synthase inhibition; purified MbtI enzyme, fluorescence intensity read-out; AID 493033; 100,000 tested, 0.89% active; P9WFX0; inhibition, % (no concentration beside the values); in the data active = inhibition mostly above about 56%, no sharp cut-off; inactive = mostly below about 77%
A number is an active result; n = inactive; x = no result given.

SMILES	AID504770	PV pol inh	Mtb MenB inh	Mtb MbtI inh
CN(C)c1ccc(NC(=S)N=P(c2ccncc2)(N(C)C)N(C)C)cc1	n	n	n	81
CCN(CC)C(=O)c1cc(-c2ccccc2)on1	n	n	33.8	n
Cc1ccc(-c2nnc(-c3ccc(NC(=O)C(C)C)cc3)o2)cc1	n	n	n	n
CNS(=O)(=O)c1ccc2ccccc2c1	n	n	x	n
COc1ccc2o/c(=N\O)c(C(N)=O)cc2c1	n	n	n	102
O=c1ccccn1CCOc1ccc(Cl)cc1Cl	n	n	n	n
O=C(Nc1c(C(=O)c2ccccc2)oc2ccccc12)c1ccco1	n	x	x	x
c1cc(CNc2ccc(N3CCCC3)cc2)ccn1	n	n	n	99.7
CC(=O)NCc1nc2ccccc2[nH]1	n	x	x	n
CCc1ccc2c(c1)S(=O)(=O)C(C(F)(F)F)CO2 (stereo not given)	n	84.0	n	x
O=C1CC(Sc2cccs2)C(=O)N1c1ccccc1 (stereo not given)	n	x	x	x
O=C(c1ccc(N2CCCc3ccccc32)s1)N1CCCC1	-2.2	n	n	n
CCOCCCN=C1SCC(CC)N1C(=O)c1ccc(C#N)cc1 (stereo not given)	n	89.0	n	n
O=C(O)C1CC1c1ccccc1 (stereo not given)	n	n	n	n
N#Cc1cccc(N2C(=O)C=CC2=O)c1	-2.8	x	x	x
CC1COC2=C(N3CCN(C)CC3)C(F)=CC3C(=O)C(C(=O)O)=CN1C23 (stereo not given)	-6.4	n	n	n
O=C(O)CCN1CCCC1	n	n	n	n
CCn1c(C(=O)OC)cc2c1ccn2-c1ccc(F)cc1	n	n	32	n
Cc1ccc(C)c(OC(=O)/C=C/c2ccco2)c1C	n	n	n	n
COc1ccc(Cc2nn3c(Cc4ccccc4)nnc3s2)cc1	n	n	n	93
CC(=O)n1c2ccccc2c2ccccc21	n	x	x	x
NC(=O)N/N=C/c1cn(-c2ccccc2)nc1-c1ccccc1	n	n	n	n
Cc1cccc(NC(=O)c2c(NC(=O)c3ccccc3)sc3c2CCCC3)c1	x	75.0	x	x
CCN1CCN(CC2CCCCC2)CC1	n	n	34	n
COC(=O)c1ccsc1N1C(=O)C=CC1=O	n	x	n	94
SMILES	AID504770	PV pol inh	Mtb MenB inh	Mtb MbtI inh
Cc1csc(Nc2ccccc2)n1	n	n	x	72
Cc1ccc2oc(=O)c3cnn(CC(=O)N(C)Cc4ccccc4)c3c2c1	n	n	n	n
O=C(Nc1ccc2c(c1)OCCO2)C1CCCN(S(=O)(=O)Cc2ccccc2)C1 (stereo not given)	n	n	55.9	n
CCN(Cc1ccncc1)Cn1c(=S)oc2ccccc21	n	n	n	74.8
C(=C\c1c[nH]c2ccccc12)/c1ccccc1	n	x	x	x
NC(=O)CSc1nnc2c(n1)CCCC2	n	n	n	n
CCN(CC)c1ccc(NS(=O)(=O)c2cc3[nH]c(=O)c(=O)[nH]c3cc2C)c(C)c1	x	85	x	x
COC(=O)C(F)C(=O)OC	n	88	n	n
COC(=O)C1CCN(C(=O)Cc2ccc(C)cc2)CC1	n	83.0	n	n
CCc1ccc(C(=O)Nc2nncs2)cc1	n	n	n	n
Cc1ccc2[nH]c3c(c2c1)CCCC3Nc1ccc(Cl)cc1 (stereo not given)	n	n	n	n
CC(C)c1ccc(C(=O)CC#N)cc1	n	n	n	n
c1ccc(-c2nn3c(-c4ccccc4)nnc3s2)cc1	n	n	n	n
CSc1cccc(NC2=CC(=O)CC(C)(C)C2)c1	n	n	n	n
COc1cccc(CNc2cc(C)c3cccc(OC)c3n2)c1OC	n	n	n	n
COc1cc(Cl)c(C)cc1NC(=S)N(Cc1ccccc1C)CC1CCC(C(=O)O)CC1 (stereo not given)	n	n	n	52.5
CNC(=O)c1c(C)[nH]c(=S)c(C#N)c1-c1ccco1	n	n	n	99
CC1CCN(S(=O)(=O)c2ccc3[nH]c(=O)cc(C(=O)NCCCN4CCOCC4)c3c2)CC1	n	n	n	n
Cc1cc(=O)[nH]c(SCC(=O)c2ccc3c(c2)NC(=O)CO3)n1	n	n	n	n
CCOC(=O)c1cc(-c2cccnc2)nc2c1c(C)nn2C	n	n	n	n
C=CCNc1nc(C(=O)OCC(=O)c2cc(C)n(Cc3ccc4c(c3)OCO4)c2C)cs1	n	n	n	n
CCOc1ccc(C(=O)c2c(N)c(-c3nc(-c4ccc5c(c4)OCO5)cs3)c3ccccn23)cc1	x	n	x	x
CCc1ccc(CN2CCN(CC)CC2)cc1	n	n	35	n
CC(C)(C)n1ncc2c(=O)n(NC(=O)/C=C/c3ccccc3)cnc21	n	n	n	n
O=C1NC2(CCCC2)NN1C(=O)c1ccncc1	n	n	n	n
SMILES	AID504770	PV pol inh	Mtb MenB inh	Mtb MbtI inh
CC(c1ccccc1)n1c(=S)[nH]c2ccccc21 (stereo not given)	n	n	n	89
O=C(c1cccc2c1C(=O)N(Cc1cccnc1)C2)N1CCN(Cc2ccccc2)CC1	n	n	n	n
O=C(O)c1ccc(C2Nc3ccccc3C3C=CCC32)cc1 (stereo not given)	n	59.0	n	x
COc1ccc(CCNC(=O)c2ccc3c(c2)N(Cc2ccccc2F)C(=O)c2ccccc2S3(=O)=O)cc1OC	x	n	x	x
CC(C)c1ccc(N2C(=O)C=CC2=O)cc1	n	n	n	101
O=C(O)CC(CC(=O)Nc1ccccn1)c1ccccc1 (stereo not given)	n	n	n	n
O=C(Nc1ccccc1C(=O)O)c1cccs1	n	n	n	89
Nc1nc(NC(=S)NC2CCS(=O)(=O)C2)n[nH]1 (stereo not given)	n	n	n	n
CCN1CCCC1CNCc1cccc(OC)c1OC (stereo not given)	n	n	38.3	n
N#Cc1cc(-c2ccc(Cl)cc2)no1	-2.55	n	n	n
Cc1nnc(-c2ccccn2)[nH]c1=O	n	n	n	n
CCOC(=O)CC(NC(=O)N1CCC(CN2CCC(C)CC2)CC1)c1ccccc1 (stereo not given)	x	49.0	x	x
CCOc1ccccc1N1CCN(C(=O)[C@H](C)NC(N)=O)CC1	n	n	n	n
S=c1[nH]ccn1Cc1ccccc1	n	n	n	68
c1ccc(CN(CCN(Cc2ccccn2)Cc2ccccn2)Cc2ccccn2)nc1	x	n	29.8	n
O=C(CNC1CC2CC=CC21)Nc1ccc(F)c(F)c1 (stereo not given)	n	n	n	n
S=C(Nc1ccccc1)N1CCN(c2ccc3nnc(-c4ccccc4)n3n2)CC1	n	n	n	n
OCCSc1n[nH]c(-c2ccccc2)n1	n	n	n	n
O=C1C=CC(=NS(=O)(=O)c2ccc(F)cc2)C=C1	n	n	n	98
Cc1ccc(Cl)cc1N1CCN(C(=O)c2ccc3noc(-c4ccccc4)c3c2)CC1	n	n	n	n
COc1ccc2c(c1)Cc1sc(NC(=O)c3cccc(Cl)c3)nc1-2	x	63	x	x
CCC(C)Sc1n[nH]c(=S)s1 (stereo not given)	n	n	n	99
CN(C)CCNCc1ccc(-c2ccccc2)o1	n	n	61	n
COc1ccc(CNC(=O)CSC(C)(C)C)cc1OC	-4.55	n	n	n
O=C1C=CC(=O)N1c1ccccc1	-7	n	n	99
